Assay outcomes: PubChem, several laboratories
Most compounds without a hit are left out; they make up all but 2.6% or so of the library.
TROY NFkB inh: inhibitors of TROY-driven NF-kB signaling, primary screen, Q293 LMP1-TROYcd cells, NF-kB luciferase, uHTS; actives 0.98% (n = 360,000); Q293 LMP1-TROYcd NF-kB luciferase reporter, 4 h; inhibition, % at 10 µM;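 active = compounds whose plate-normalised and pattern-corrected inhibition of the luciferase reporter signal at the single screening dose is 50% or more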
CF NFkB inh: inhibitors of PAF-induced NF-kB signaling, primary screen, cell-based, GFP fluorescence, uHTS; KKLEB NF-kB-GFP reporter, GFP fluorescence overnight; inhibition, % at 5 µM; actives 0.86% (n = 360,000); AID 588850, 2011;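 active = at least 50% inhibition at 5 µM, scaled per plate between neutral and stimulator controls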;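 also: PAF is a Pseudomonas aeruginosa culture filtrate used as stimulus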
TWEAK Fn14 block: inhibitors of TWEAK-Fn14 signaling, primary screen, luciferase reporter cells, uHTS | actives 2% (n = 360,000) | TWEAK-stimulated Fn14 reporter cells, luciferase luminescence, 8 h | inhibition, % at 10 µM; in the data active = inhibition above about 50%
LGR2 antag: inhibitors of bursicon-induced LGR2 CRE-luciferase signal, primary screen, cell-based, HEK293, CRE-luciferase reporter, bursicon stimulation. bursicon-stimulated, 4 h. inhibition, % at 9.99 µM. actives 0.35% (n = 380,000). Drosophila bursicon receptor LGR2 (rickets);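 active = drop in luminescence signal, shown as inhibition above about 50% in the replicate tests, limit read from the data, passing the limit was not always enough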;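 also: agonist challenge used bursicon conditioned medium at about half maximal strength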
KKLEB cytotox: cytotoxicity in KKLEB CF airway cells, primary screen, cytotoxicity control for CF NF-kB inhibitor project, cell-based, uHTS, fluorescence assay plates. actives 0.36% (n = 360,000). activity change (cytotoxicity), % at 5 µM. AID 602141, 2011. KKLEB CF airway cells viability, ATPlite luminescence, overnight; hits give low values; cells stimulated with P. aeruginosa culture filtrate;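 active = corrected activity change at or below -50% at 5 µM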
EWS-Fli inh: EWS/Fli-driven NR0B1 reporter inhibitors, primary screen, A673 cells, NR0B1 luciferase, luminescence, MLPCN library; viability-normalised; inhibition, % at 12.6 µM; actives 0.67% (n = 350,000); AID 651661, 2012;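 active = mean inhibition of at least 50% after viability correction, with every replicate also passing that limit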;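 also: firefly luciferase signal divided by Alamar Blue viability fluorescence both relative to DMSO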
Each line names hits and unclear results; the compound was inactive in the other large screens.

Cc1ccc(S(=O)(=O)/N=C2\C=C(Nc3cccc(C(=O)O)c3)C(=O)c3ccccc32)c(C)c1	CF NFkB inh 92, TWEAK Fn14 block 93
CC[n+]1c(/C=C/c2ccc(OC)c(OC)c2)ccc2ccccc21	none
Cc1ccc(-c2nc(N/N=C/c3ccncc3)c3ccccc3n2)cc1	TWEAK Fn14 block 76, KKLEB cytotox -95 (no result: LGR2 antag, EWS-Fli inh)
CCOc1ccc(CN(C)CC(=O)Nc2cc(C)c(C)cc2[N+](=O)[O-])cc1	TROY NFkB inh 67
COc1cccc(C(=O)Nc2ccc(NC(=O)C(C)(C)C)cn2)c1	TROY NFkB inh 65, TWEAK Fn14 block 75 (no result: LGR2 antag, EWS-Fli inh)
COC(=O)c1sccc1NC(=O)c1cc(-c2ccc(C)cc2)nc2ccccc12	TWEAK Fn14 block 98.3 (no result: LGR2 antag, EWS-Fli inh)
O=C(COc1ccc(Cl)cc1Cl)OCC(=O)N1CCCc2ccccc21	none
Cc1ccccc1NC(=O)NCC1CCN(c2ccc(S(=O)(=O)N3CCOCC3)cc2)CC1	none
O=C(COC(=O)c1ccccn1)c1ccc([N+](=O)[O-])cc1	TWEAK Fn14 block 67
CCN1C(=O)C(=O)c2cc(C)ccc21	none
c1ccc(-n2nnnc2Sc2ncnc3sc4c(c23)CCCC4)cc1	TROY NFkB inh 73, CF NFkB inh 82, TWEAK Fn14 block 100, LGR2 antag 66, KKLEB cytotox -52 (no result: EWS-Fli inh)
CCC(=O)N1N=C(c2cccs2)CC1c1ccc(C)cc1 (stereo not given)	none
O=C1/C(=C/c2cccnc2)CCC/C1=C\c1cccnc1	LGR2 antag 90, EWS-Fli inh 54 (no result: TROY NFkB inh, CF NFkB inh, TWEAK Fn14 block, KKLEB cytotox)
COc1ccc(OC)c(Nc2c3c(nc4ccccc24)CCC3)c1	EWS-Fli inh 57
CCOC(=O)c1c(C)nn(-c2ccc(NC(=O)/C=C/C(=O)O)cc2)c1C	TWEAK Fn14 block 61 (no result: LGR2 antag)
COc1ccc(NC(=O)N(C)C[C@@H]2Oc3c(NS(C)(=O)=O)cccc3C(=O)N([C@@H](C)CO)C[C@H]2C)cc1	none (no result: TROY NFkB inh, CF NFkB inh, TWEAK Fn14 block, KKLEB cytotox)
COc1cccc(-c2nc(NCc3cccnc3)c3ccccc3n2)c1O	none
CCn1nnc2cc(C(=O)NCCc3ccccc3F)ccc21	TWEAK Fn14 block 82, LGR2 antag 54, EWS-Fli inh 56
COc1ccc(NC(=S)N/C(=N/CS(=O)(=O)c2ccccc2)c2ccccc2)cc1	TWEAK Fn14 block 52 (no result: EWS-Fli inh)
O=C(c1cccc(F)c1)N1CC(=O)N2[C@H](C1)[C@@H](c1ccc(-c3ccccc3F)cc1)[C@@H]2CO	none (no result: TROY NFkB inh, CF NFkB inh, TWEAK Fn14 block, KKLEB cytotox)
CCCCN(C(=O)C1CC1)C1CCS(=O)(=O)C1 (stereo not given)	none
[O-][n+]1c2c(c3c4non(O)c4ccc31)CCCC2	TROY NFkB inh 51
COc1ccc(NC(=O)N(C)C[C@H]2Oc3c(NC(=O)c4ccncc4)cccc3C(=O)N([C@H](C)CO)C[C@H]2C)cc1	none (no result: TROY NFkB inh, CF NFkB inh, TWEAK Fn14 block, KKLEB cytotox)
O=C(CSc1nc2ccccc2s1)Nc1ccc(N2CCOCC2)c(Cl)c1	none (no result: EWS-Fli inh)
COc1cc(/C=C/C(=O)N2CCN(C(=O)/C=C/c3cc(OC)c(OC)c(OC)c3)CC2)cc(OC)c1OC	none (no result: LGR2 antag, EWS-Fli inh)
Cc1csc(NC(=O)Cc2coc3cc(C)c(C(C)C)cc23)n1	TROY NFkB inh 55 (no result: LGR2 antag, EWS-Fli inh)
COc1cccc(CN2C(=O)[C@H]3Cc4c([nH]c5ccccc45)C(C)(C)N3C2=O)c1	none
Cc1ccc(S(=O)(=O)N(C)C[C@@H]2OCCCC[C@H](C)Oc3ccc(NS(=O)(=O)c4c(C)noc4C)cc3C(=O)N([C@H](C)CO)C[C@@H]2C)cc1	none (no result: TROY NFkB inh, CF NFkB inh, TWEAK Fn14 block, KKLEB cytotox)
O=S(=O)(c1cccc(F)c1)N1CC[C@@H]2[C@H](CO)Nc3ccc(Br)cc3[C@@H]21	none (no result: TROY NFkB inh, CF NFkB inh, TWEAK Fn14 block, KKLEB cytotox)
CC(C)Oc1ccc(C(=O)Nc2nc3ccccc3[nH]2)cc1	TROY NFkB inh 82, TWEAK Fn14 block 98, LGR2 antag 94, KKLEB cytotox -50, EWS-Fli inh 81
